Whole data set: some 16,000 sequences, median “rpm ratio (pull-down/input)” near 0.94, cut for the highest 2% near 1.7. Many of the other results were omitted from the sample, so the highest values are more common in it than they were.

Results on 32 sequences are retold here after publication PMC12820563, “FoxP3 forms a head-to-head dimer in vivo and stabilizes its multimerization on adjacent microsatellites”.

The target of the assay is T1, MBP-FoxP1dN (Mus musculus, UniProt P58462 326-579).
T1 sequence: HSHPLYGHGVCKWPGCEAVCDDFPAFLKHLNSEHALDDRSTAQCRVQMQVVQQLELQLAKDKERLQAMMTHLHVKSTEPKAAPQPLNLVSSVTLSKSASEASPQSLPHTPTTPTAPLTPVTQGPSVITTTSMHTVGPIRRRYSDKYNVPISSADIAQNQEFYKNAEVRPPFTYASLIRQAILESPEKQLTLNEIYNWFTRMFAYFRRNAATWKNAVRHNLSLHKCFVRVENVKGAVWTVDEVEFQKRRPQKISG
The assay can be described thus: PD-seq (MBP pull-down with sequencing); 20 mM Tris-HCl pH 7.5, 100 mM NaCl, 1.5 mM MgCl2, 0.4 uM protein, 0.1 uM dsDNA library, 30 min, room temperature, amylose pull-down; high values mean tight binding. The conditions noted are these: protein: recombinant; tags: His6-MBP; chain copies: 2; dsDNA, one strand shown. The gist of the method:
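A degenerate double-stranded DNA library, filled in with Klenow, was added at 0.1 µM to 0.4 µM His6-MBP-tagged mouse FoxP3 or FoxP1 fragment lacking the N-terminus, expressed in E. coli. Incubation lasted 30 min at room temperature in Tris pH 7.5 buffer with NaCl and MgCl2, after which complexes were collected on amylose resin, washed three times, digested with proteinase K to free the DNA, barcoded by PCR and sequenced by Illumina. Binding is the pooled-replicate reads-per-million enrichment of pull-down over input.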
As to “GATGATTGTTCTCCCAGCTGATGAATTACGTAGTTCGAGTAAACAAATTTTCCTAATCTTTCTGTTCAAGCGCCATCTAC”, the binding signal was 1.02 RPM ratio (pull-down/input).

On to “GATGATTGTTCTCCCAGCTGATGAATTTAGTATTTCGAGTAAACAAATTTTCCTAATCTTTCTGTTCAAGCGCCATCTAC”, for which the binding signal was 1.24 RPM ratio (pull-down/input).

For the sequence “GATGATTGTTCTCCCAGCTGATGAATTATTTTTATCGAGTAAACAAATTTTCCTAATCTTTCTGTTCAAGCGCCATCTAC”, the binding signal is 1.4 RPM ratio (pull-down/input).

For the sequence “GATGATTGTTCTCCCAGCTGATGAATTTCTTGGGTCGAGTAAACAAATTTTCCTAATCTTTCTGTTCAAGCGCCATCTAC”, the binding signal is 0.716 RPM ratio (pull-down/input).

Consider “GATGATTGTTCTCCCAGCTGATGAATTGATGCAATCGAGTAAACAAATTTTCCTAATCTTTCTGTTCAAGCGCCATCTAC”, for which the binding signal is 1.96 RPM ratio (pull-down/input).

Consider “GATGATTGTTCTCCCAGCTGATGAATTGGACTATTCGAGTAAACAAATTTTCCTAATCTTTCTGTTCAAGCGCCATCTAC”, for which the binding signal is 0.893 RPM ratio (pull-down/input).

For “GATGATTGTTCTCCCAGCTGATGAATTACCGTGCTCGAGTAAACAAATTTTCCTAATCTTTCTGTTCAAGCGCCATCTAC”, the binding signal is 0.964 RPM ratio (pull-down/input).

On to “GATGATTGTTCTCCCAGCTGATGAATTGGTCAATTCGAGTAAACAAATTTTCCTAATCTTTCTGTTCAAGCGCCATCTAC”, for which the binding signal was 1.08 RPM ratio (pull-down/input).

For the sequence “GATGATTGTTCTCCCAGCTGATGAATTCTACCCCTCGAGTAAACAAATTTTCCTAATCTTTCTGTTCAAGCGCCATCTAC”, the binding signal was 0.797 RPM ratio (pull-down/input).

“GATGATTGTTCTCCCAGCTGATGAATTCCCCTCTTCGAGTAAACAAATTTTCCTAATCTTTCTGTTCAAGCGCCATCTAC”: the binding signal is 0.821 RPM ratio (pull-down/input).

As to “GATGATTGTTCTCCCAGCTGATGAATTGAGGCTGTCGAGTAAACAAATTTTCCTAATCTTTCTGTTCAAGCGCCATCTAC”, the binding signal is 0.891 RPM ratio (pull-down/input).

Turning to “GATGATTGTTCTCCCAGCTGATGAATTATCGTGTTCGAGTAAACAAATTTTCCTAATCTTTCTGTTCAAGCGCCATCTAC”, the binding signal is 1.08 RPM ratio (pull-down/input).

For the sequence “GATGATTGTTCTCCCAGCTGATGAATTAGGTTCATCGAGTAAACAAATTTTCCTAATCTTTCTGTTCAAGCGCCATCTAC”, the binding signal was 0.921 RPM ratio (pull-down/input).

Consider “GATGATTGTTCTCCCAGCTGATGAATTCGCCGATTCGAGTAAACAAATTTTCCTAATCTTTCTGTTCAAGCGCCATCTAC”, for which the binding signal was 0.86 RPM ratio (pull-down/input).

On to “GATGATTGTTCTCCCAGCTGATGAATTCTGTTATTCGAGTAAACAAATTTTCCTAATCTTTCTGTTCAAGCGCCATCTAC”, for which the binding signal is 1.78 RPM ratio (pull-down/input).

As for “GATGATTGTTCTCCCAGCTGATGAATTCTTTGATTCGAGTAAACAAATTTTCCTAATCTTTCTGTTCAAGCGCCATCTAC”, the binding signal is 0.885 RPM ratio (pull-down/input).

Turning to “GATGATTGTTCTCCCAGCTGATGAATTCCTCCTGTCGAGTAAACAAATTTTCCTAATCTTTCTGTTCAAGCGCCATCTAC”, the binding signal was 0.729 RPM ratio (pull-down/input).

With “GATGATTGTTCTCCCAGCTGATGAATTTTTTACCTCGAGTAAACAAATTTTCCTAATCTTTCTGTTCAAGCGCCATCTAC”, the binding signal was 0.943 RPM ratio (pull-down/input).

With “GATGATTGTTCTCCCAGCTGATGAATTATTTACATCGAGTAAACAAATTTTCCTAATCTTTCTGTTCAAGCGCCATCTAC”, the binding signal is 2.34 RPM ratio (pull-down/input).

With “GATGATTGTTCTCCCAGCTGATGAATTAGTGTAATCGAGTAAACAAATTTTCCTAATCTTTCTGTTCAAGCGCCATCTAC”, the binding signal is 1.54 RPM ratio (pull-down/input).

As to “GATGATTGTTCTCCCAGCTGATGAATTCGTCTACTCGAGTAAACAAATTTTCCTAATCTTTCTGTTCAAGCGCCATCTAC”, the binding signal is 0.938 RPM ratio (pull-down/input).

As to “GATGATTGTTCTCCCAGCTGATGAATTTGTGTTCTCGAGTAAACAAATTTTCCTAATCTTTCTGTTCAAGCGCCATCTAC”, the binding signal is 1.48 RPM ratio (pull-down/input).

Take “GATGATTGTTCTCCCAGCTGATGAATTCGGACCGTCGAGTAAACAAATTTTCCTAATCTTTCTGTTCAAGCGCCATCTAC”: the binding signal was 0.773 RPM ratio (pull-down/input).

On to “GATGATTGTTCTCCCAGCTGATGAATTCAAGCCCTCGAGTAAACAAATTTTCCTAATCTTTCTGTTCAAGCGCCATCTAC”, for which the binding signal is 0.749 RPM ratio (pull-down/input).

For the sequence “GATGATTGTTCTCCCAGCTGATGAATTTCCTGACTCGAGTAAACAAATTTTCCTAATCTTTCTGTTCAAGCGCCATCTAC”, the binding signal is 0.753 RPM ratio (pull-down/input).

As for “GATGATTGTTCTCCCAGCTGATGAATTTGATTGGTCGAGTAAACAAATTTTCCTAATCTTTCTGTTCAAGCGCCATCTAC”, the binding signal was 0.963 RPM ratio (pull-down/input).

Turning to “GATGATTGTTCTCCCAGCTGATGAATTTCGGTTCTCGAGTAAACAAATTTTCCTAATCTTTCTGTTCAAGCGCCATCTAC”, the binding signal is 0.825 RPM ratio (pull-down/input).

“GATGATTGTTCTCCCAGCTGATGAATTCCTTCTCTCGAGTAAACAAATTTTCCTAATCTTTCTGTTCAAGCGCCATCTAC”: the binding signal was 0.736 RPM ratio (pull-down/input).

For “GATGATTGTTCTCCCAGCTGATGAATTGCTTTGTTCGAGTAAACAAATTTTCCTAATCTTTCTGTTCAAGCGCCATCTAC”, the binding signal is 1.11 RPM ratio (pull-down/input).

As for “GATGATTGTTCTCCCAGCTGATGAATTTTTTGTGTCGAGTAAACAAATTTTCCTAATCTTTCTGTTCAAGCGCCATCTAC”, the binding signal was 1.12 RPM ratio (pull-down/input).

Turning to “GATGATTGTTCTCCCAGCTGATGAATTGGTATTTTCGAGTAAACAAATTTTCCTAATCTTTCTGTTCAAGCGCCATCTAC”, the binding signal was 2.46 RPM ratio (pull-down/input).

Take “GATGATTGTTCTCCCAGCTGATGAATTAAAGCAATCGAGTAAACAAATTTTCCTAATCTTTCTGTTCAAGCGCCATCTAC”: the binding signal was 1.32 RPM ratio (pull-down/input).
